In PubChem BioAssay (EPA / NIEHS):
Results filed as inconclusive are left out. Active and inactive are the calls of the source. The calls were made as follows: active = hit-call score of the fitted dose curve at least 0.9, where 1 is the maximum; inconclusive = response in the unintended direction; inactive = score below 0.9.

molecular target: Oxysterols receptor LXR-beta (Homo sapiens) (UniProt P55055); assay: ATG_LXRb_TRANS: Attagene TRANS-FACTORIAL HepG2 Assay for human Liver X Receptor beta (LXRb) (AID 2282981); conditions: HepG2 Attagene TRANS GAL4-LXRb reporter, mRNA
Protocol: ATG_TRANS is a cell-based, multiplexed-readout assay that uses HepG2, a human liver cell line, with measurements taken at 24 hours after chemical dosing in a 24-well plate.ATG_LXRb_TRANS is one of 30 assay component(s) measured or calculated from the ATG_TRANS assay. It is designed to make measurements of mRNA induction, a form of inducible reporter, as detected with fluorescence intensity signals by Reverse transcription polymerase chain reaction (RT-PCR) and Capillary electrophoresis technology.Data from the assay component ATG_LXRb_TRANS was analyzed into 1 assay endpoint. This assay endpoint, ATG_LXRb_TRANS, was analyzed in the positive analysis fitting direction relative to DMSO as the negative control and baseline of activity. Using a type of inducible reporter, measures of mRNA for gain-of-signal activity can be used to understand the reporter gene at the transcription factor-level as they relate to the gene NR1H2. Furthermore, this assay endpoint can be referred to as a primary readout, because this assay has produced multiple assay endpoints where this one serves a reporter gene function. To generalize the intended target to other relatable targets, this assay endpoint is annotated to the nuclear receptor intended target family, where the subfamily is non-steroidal.
Human liver HepG2 cells are transiently transfected with multiple reporter transcription units (MRTUs) in 6-well plates using FuGene 6 reagent (Roche; 3 ml FuGene/1 mg DNA). The MRTU constructs are regulated by a cis-regulating element (promoter). […] A major difference between the CIS and TRANS system is that in CIS activities of endogenous TFs are measured, whereas the TRANS assay evaluates changes in activities of exogenous, chimeric NR-Gal4 proteins. […] At the end of 24 hour incubation, total RNA was isolated using TriZol reagent (Invitrogen). The isolated RNA is then reverse-transcribed using oligo(dT) primer and Mo-MLV reverse transcriptase (Invitrogen) with DNAse I (Ambion) treatment for 30 min. The one-tenth of the produced cDNA was amplified by PCR using Taq DNA polymerase (Invitrogen) and two reporter sequence-specific primers. The PCR products were fluorescently labeled by primer extension with 6-arboxyfluorescein (6-FAM) 5'-labeled reporter sequence-specific primer (2 min at 95 C, 20 s at 68 C and 10 min at 72 C) and these products were digested with 5U of HpaI (New England Biolabs) for 2h at 37 C. The fragments were purified using Qiaquick PCR columns (Qiagen), analyzed on an ABI 3130xL genetic analyzer (Applied Biosystems) with peak positions identified by using a set of X-rhodamine (ROX)-labeled MapMarker1000 molecular weight standards (BioVentures). The raw capillary electrophoresis data was processed using Attagraph software (Attagene).

Sequence of Oxysterols receptor LXR-beta (Homo sapiens) (P55055 whole entry, looked up, the tested form may be a part): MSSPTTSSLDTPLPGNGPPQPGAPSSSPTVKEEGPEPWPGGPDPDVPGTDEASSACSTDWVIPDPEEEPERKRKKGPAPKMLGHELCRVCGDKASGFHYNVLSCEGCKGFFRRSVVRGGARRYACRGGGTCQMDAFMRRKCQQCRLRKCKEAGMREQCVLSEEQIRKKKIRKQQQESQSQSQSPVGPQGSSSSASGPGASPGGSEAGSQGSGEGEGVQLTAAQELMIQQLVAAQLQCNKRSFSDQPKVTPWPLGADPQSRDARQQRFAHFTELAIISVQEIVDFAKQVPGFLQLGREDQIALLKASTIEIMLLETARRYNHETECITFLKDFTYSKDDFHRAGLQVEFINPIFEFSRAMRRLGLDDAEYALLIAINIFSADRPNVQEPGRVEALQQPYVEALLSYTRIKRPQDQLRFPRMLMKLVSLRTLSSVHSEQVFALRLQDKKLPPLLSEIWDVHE

How did the outcome turn out when CNC(=O)Oc1cccc2ccccc12 was run?
The outcome was “inactive”.

How did the outcome turn out when OC(c1ccc(Cl)cc1)(c1ccc(Cl)cc1)C(Cl)(Cl)Cl was run?
The outcome was “inactive”.

CCNP(=S)(OC)O/C(C)=C/C(=O)OC(C)C (stereo not given) was tested. Which outcome did it give?
Its outcome is “inactive”.

For N#CN=C1SCCN1Cc1ccc(Cl)nc1, which outcome is on record?
The outcome was “inactive”.

For COP(=S)(OC)SCn1nnc2ccccc2c1=O, which outcome is on record?
The outcome was “inactive”.

Nc1c(Cl)c(Cl)nc(C(=O)O)c1Cl was tested. Which outcome did it give?
The outcome was “inactive”.

O=C1C2CC=CCC2C(=O)N1SC(Cl)(Cl)Cl (stereo not given) was tested. Which outcome did it give?
Its outcome is “inactive”.

Nc1cnn(-c2ccccc2)c(=O)c1Cl was tested. Which outcome did it give?
Its outcome is “inactive”.

Which outcome does the source give for Cc1ccc(N=CN(C)C=Nc2ccc(C)cc2C)c(C)c1 here?
The outcome was “inactive”.

With COC(=O)NC(=S)Nc1ccccc1NC(=S)NC(=O)OC as the compound, how does the outcome read?
The outcome was “inactive”.

Which outcome does the source give for CC1(C)CCC(=Cc2ccc(Cl)cc2)C1(O)Cn1cncn1 (stereo not given) here?
Its outcome is “inactive”.

For CCC(C)n1c(=O)[nH]c(C)c(Br)c1=O (stereo not given), which outcome is on record?
Its outcome is “inactive”.

CCCN(CC)CC1COC2(CCC(C(C)(C)C)CC2)O1 (stereo not given) was tested. Which outcome did it give?
The outcome was “inactive”.

How did the outcome turn out when Cc1cnc(C2=NC(C)(C(C)C)C(=O)N2)c(C(=O)O)c1 (stereo not given) was run?
The outcome was “inactive”.

Which outcome does the source give for Clc1cccc(C(Cl)(Cl)Cl)n1 here?
The outcome was “inactive”.

For N#Cc1c[nH]cc1-c1cccc2c1OC(F)(F)O2, which outcome is on record?
Its outcome is “inactive”.

Which outcome does the source give for CCCC(=NOCC)C1=C(O)CC(CC(C)SCC)CC1=O (stereo not given) here?
The outcome was “inactive”.

CC(C)(C)C(=O)C(Oc1ccc(Cl)cc1)n1cncn1 (stereo not given) was tested. Which outcome did it give?
The outcome was “inactive”.

How did the outcome turn out when CCN(CC)c1nc(C)cc(OP(=S)(OC)OC)n1 was run?
Its outcome is “inactive”.

For Cc1cc(C)nc(Nc2ccccc2)n1, which outcome is on record?
The outcome was “inactive”.

Which outcome does the source give for C=CCOC(=O)C(C)(C)OC(=O)c1cc(-n2c(=O)cc(C(F)(F)F)n(C)c2=O)ccc1Cl here?
The outcome was “inactive”.

Which outcome does the source give for COCC(=O)N(c1c(C)cccc1C)C(C)C(=O)OC (stereo not given) here?
The outcome was “inactive”.

With CN=C=S as the compound, how does the outcome read?
The outcome was “inactive”.

For CN/C(=N\[N+](=O)[O-])NCc1cnc(Cl)s1, which outcome is on record?
The outcome was “inactive”.

Which outcome does the source give for COCc1cnc(C2=NC(C)(C(C)C)C(=O)N2)c(C(=O)O)c1 (stereo not given) here?
Its outcome is “inactive”.

For COC(=O)NS(=O)(=O)c1ccc(N)cc1, which outcome is on record?
Its outcome is “inactive”.

For CCSC(=O)N1CCCCCC1, which outcome is on record?
Its outcome is “inactive”.

How did the outcome turn out when O=C(O)c1c(Cl)ccc2cc(Cl)cnc12 was run?
The outcome was “inactive”.

With CCN(CC)C(=O)C(C)Oc1cccc2ccccc12 (stereo not given) as the compound, how does the outcome read?
The outcome was “inactive”.

With CO/N=C(/C1=NOCCO1)c1ccccc1Oc1ncnc(Oc2ccccc2Cl)c1F as the compound, how does the outcome read?
The outcome was “inactive”.

How did the outcome turn out when COCC(C)N(C(=O)CCl)c1c(C)csc1C (stereo not given) was run?
The outcome was “inactive”.

How did the outcome turn out when O=C(Nc1ccccc1-c1ccc(Cl)cc1)c1cccnc1Cl was run?
The outcome was “inactive”.

Which outcome does the source give for CNC(=O)N(C)c1nnc(C(C)(C)C)s1 here?
Its outcome is “inactive”.

For CC(C)Nc1nc(Cl)nc(NC(C)C)n1, which outcome is on record?
The outcome was “inactive”.

How did the outcome turn out when CCNC(=O)NC(=O)C(C#N)=NOC was run?
Its outcome is “inactive”.

With Clc1nc(Cl)nc(Nc2ccccc2Cl)n1 as the compound, how does the outcome read?
Its outcome is “inactive”.

How did the outcome turn out when CC1(C)CON(Cc2ccccc2Cl)C1=O was run?
Its outcome is “inactive”.

For CCOP(=S)(OCC)Oc1nc(Cl)n(C(C)C)n1, which AC50 is on record?
Its AC50 is 16.4 µM (active).

For COP(=S)(OC)Oc1ccc([N+](=O)[O-])c(C)c1, which outcome is on record?
The outcome was “inactive”.

Which outcome does the source give for CCOP(=O)(OCC)Oc1nc(Cl)c(Cl)cc1Cl here?
The outcome was “inactive”.
